{"source": "PubChem BioAssay AID624093", "about": "(National Center for Advancing Translational Sciences (NCATS), 2012)", "target": "Dual specificity tyrosine-phosphorylation-regulated kinase 1A (Homo sapiens) (UniProt Q13627)", "assay": "Confirmation Assay for Inhibitors of Dyrk1a (Kinase-Glo Assay): KU probe", "details": "Kinase-Glo ATP luminescence", "description": "NIH Molecular Libraries Probe Production Centers Network [MLPCN] NIH Chemical Genomics Center [NCGC] MLSCN Grant: 1R03MH084827-01 PI Name: Tom Misteli NCGC Assay Overview: The CMGC group of protein kinases which includes CDK-like kinases (Clk) and Dyks are essential kinases found in all eukaryotes. Clks have been implicated to play a role in the regulation of alternative splicing; while Dyrks, in particular over expression of Dyrk1A, has been linked to diseases as Down syndrome (DS; OMIM 190685) and Alzheimer disease (AD; OMIM 104300). Among the members of the CMGC group, the Clks and the Dyrks are very closely related therefore to determine validity and selectivity of an active compound observed in the CLK4 qHTS screen (AID:1770), a bioluminescent counter-screen against Dyrk1A was developed. […]\nNCGC Assay Protocol Summary: Two uL/well of substrate solution (8uM Dyrktide, 2uM ATP, 25mM Tris-HCl pH 7.5, 10mM MgCl2 , 0.5mM EGTA, 5mM cystein, 0.01% Triton X-100 final concentration) was dispensed into 1536-well assay plates (Greiner, solid white, medium-binding plates) with Aurora Discovery BioRAPTR Flying Reagent Dispenser (FRD, Beckton-Dickenson). […] The plates were spun for 30 seconds (1000 rpm) and incubated at ambient temperature for 2 minutes followed by a luminescence read using Perkin Elmer ViewLux plate reader at 3 seconds exposure time and 2x binning.", "note": "Results filed as inconclusive are left out. Active and inactive are the calls of the source. Calls come from the whole dose curve; as a rule, active = well fitted inhibition curve with a large enough effect; inconclusive = small, poorly fitted or top-dose-only effect; inactive = flat fitted curve, though single readings scatter."}
{"molecule": "Cc1cc(CNc2ccnc(-c3ccc4c(c3)OCO4)n2)cnc1F", "values": [{"measurement": "Potency", "result": "18.4 µM (active)"}]}
